Most compounds without a hit are left out; they make up all but 17% or so of the library.
ATXN2 expr inh – reduces ATXN2 reporter expression in HEK-293 cells; HEK-293 ATXN2-luciferase reporter, luminescence, 24 h; Potency, µM (top dose mostly 57 µM), usual class: inhibitors; 360,000 tested, 0.72% active; note: nearly all actives have a fitted effect of over 55% in size
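qHTS (up to 57 uM final) was run with 24 h compound exposure of reporter cells at 37 °C. Each well was multiplexed: SteadyGlo luminescence measured ATXN2-luciferase expression after a fluorogenic Gly-Phe-AFC viability readout (25 uM final).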
DT40 TDP1 no CPT – qHTS for Inhibitors of human tyrosyl-DNA phosphodiesterase 1 (TDP1): qHTS in cells in absence of CPT; DT40 Tdp1-/- hTDP1 cells, no CPT, ATP luminescence, 48 h; Potency, µM (titrated, usually from 46.2 µM), actives largely listed as inhibitors; 420,000 tested, 15% active; note: nearly all actives have a fitted effect of over 55% in size
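Growth kinetics read by CellTiter-Glo luminescence after ≥48 hr at 37 °C. Cells: DT40 Tdp1-/- stably carrying human TDP1, 400 per well, compound exposure in the absence of CPT (DMSO vehicle).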
TGFb inhibitor – inhibitors of TGF-b signaling. Potency, µM (highest dose often 46.1 µM), most hits filed as inhibitors. HepG2 CAGA-GFP TGF-b/SMAD3 reporter, GFP fluorescence, 18 h; TGF-beta stimulated, 500 pg/mL final. 410,000 tested, 1.2% active; note: nearly all actives have a fitted effect of over 65% in size
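Inhibition of TGF-beta-driven CAGA-GFP reporter expression in HEPG2 cells is measured by cellular GFP fluorescence after 18 h stimulation with 500 pg/mL recombinant TGF-beta in 1% FBS medium at 37 degrees C.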
HepG2 tox – counter-screen for TGF-b inhibitors: cytotoxicity in HepG2 cells. 410,000 tested, 0.76% active. Potency, µM (highest dose often 46.1 µM), hits mostly cytotoxic. HepG2 CAGA-GFP viability, ATP luminescence, 18 h. AID 588856
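CellTiter-Glo luminescence gave cytotoxicity after 18 hours at 37 degrees C. The cells were HepG2 CAGA-GFP in 1% FBS DMEM, stimulated with 500 pg/mL TGF-beta after compound addition. %Activity was normalised to no-cell wells (complete cell-killing) and DMSO (no toxicity), and curves were fitted and classified.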
S2 tox – viability counter-screen for ATXN expression inhibitors. S2 cells (HEK-293 line with an ATXN2-luciferase reporter) viability, CellTiter-Fluor protease fluorescence, 24 h. Potency, µM (highest dose often 56.7 µM), most hits filed as cytotoxic. 400,000 tested, 0.49% active; note: nearly all actives have a fitted effect of over 40% in size
TDP1 cell CPT – DT40-hTDP1 cell growth loss with CPT; chicken DT40 Tdp1-/-;hTDP1 cells + 20 nM CPT, ATP luminescence, 48 h; Potency, µM (series often up to 46.2 µM), actives largely listed as inhibitors; 420,000 tested, 12% active; AID 686979; note: nearly all actives have a fitted effect of over 55% in size
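Chicken DT40 Tdp1-/- cells complemented with human TDP1, 400 cells/well, exposed to compounds plus 20 nM camptothecin for at least 48 h at 37 C; viability read as ATP content by CellTiter-Glo luminescence.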
Large screens that a line does not name were inactive; ! = not confirmed by another sample. Calls come from the whole dose curve; as a rule, active = well fitted curve in the direction sought with a large enough effect; inconclusive = small, poorly fitted or top-dose-only effect, or another doubt; inactive = no such curve, though single readings can be large; an effect the other way counts as inactive or inconclusive.

Nc1ccc(S(=O)(=O)c2ccccc2)nc1	none (no result: ATXN2 expr inh)
O=C(NC(=S)Nc1ccc(S(=O)(=O)Nc2nccs2)cc1)c1cccnc1	none
CC(C)Cc1ccc(CN2CCCC(NC(=O)CCN3CCOCC3)C2)cc1 (configuration not stated)	DT40 TDP1 no CPT inconclusive, S2 tox inconclusive, TDP1 cell CPT inconclusive
CCC(C)C(=O)N1CCCC(c2nc(-c3cccs3)no2)C1 (configuration not stated)	DT40 TDP1 no CPT inconclusive
COc1cc(C=O)ccc1OCCOCCOc1ccc(Cl)cc1Cl	DT40 TDP1 no CPT 14.6µM, TDP1 cell CPT inconclusive
CCc1cccc(C)c1NC(=O)CN(C)Cc1ccccc1F	DT40 TDP1 no CPT 16µM, TDP1 cell CPT 15µM
O=C(CN1C(=O)CCSc2ccc(S(=O)(=O)N3CCCC3)cc21)Nc1ccccc1	S2 tox inconclusive
CCCCCCCCCCCCCCCC(=O)OC(CC(=O)O)C[N+](C)(C)C (configuration not stated)	ATXN2 expr inh inconclusive, DT40 TDP1 no CPT inconclusive, S2 tox inconclusive, TDP1 cell CPT 5.8µM
CCc1nn(C(CC)C(=O)NCc2ccc(F)cc2)c(=O)c2cc3occc3n12 (configuration not stated)	TGFb inhibitor inconclusive, S2 tox inconclusive, TDP1 cell CPT inconclusive
O=C(NC1CCCC1)c1ccc2c(c1)N(Cc1ccc(C(F)(F)F)cc1)C(=O)c1ccccc1S2	DT40 TDP1 no CPT 9.2µM, TGFb inhibitor inconclusive, TDP1 cell CPT 21µM
CCn1c(CN2CCN(c3cccc(C)c3C)CC2)n[nH]c1=S	DT40 TDP1 no CPT inconclusive, TDP1 cell CPT inconclusive
COc1ccccc1NC(=O)CN1CCN(CC(=O)Nc2ccccc2Cl)CC1	none
COc1ccccc1CNC(=O)CCS(=O)(=O)c1ccc(Cl)cc1	none
COc1ccc(-c2nc(/C=C3\C(C)=Nc4ccccc43)c(O)o2)cc1	DT40 TDP1 no CPT 12µM, TDP1 cell CPT 6.5µM
CC(C)(C)c1ccc(OCC(=O)N(Cc2ccco2)Cc2ccccc2F)cc1	DT40 TDP1 no CPT 21µM, TGFb inhibitor inconclusive, TDP1 cell CPT inconclusive (no result: ATXN2 expr inh, S2 tox)
O=C(Cc1nnc(NC(=O)Nc2ccccc2)s1)Nc1ccccc1	none
Cn1c(=O)c2c(nc(N/N=C/c3ccncc3)n2Cc2ccccc2)n(C)c1=O	DT40 TDP1 no CPT inconclusive, TDP1 cell CPT inconclusive
Cc1ccc(OCCCCNC2CCCC(C)C2C)c(C)c1 (configuration not stated)	ATXN2 expr inh inconclusive, DT40 TDP1 no CPT 7.31µM, TGFb inhibitor inconclusive, S2 tox inconclusive, TDP1 cell CPT 8.2µM
O=C(NCc1ccc(F)cc1)c1cccc2c1C(=O)c1ccc(N3CCC(Cc4ccccc4)CC3)cc1S2(=O)=O	DT40 TDP1 no CPT inconclusive, TDP1 cell CPT inconclusive (no result: S2 tox)
O=C(NCC1CCCO1)c1ccc2c(c1)S(=O)(=O)c1ccccc1C2=O (configuration not stated)	none
CCCCNC(=O)CN1C(=O)c2c(c3ccccc3n2C)C1c1ccc(OC)cc1 (configuration not stated)	DT40 TDP1 no CPT inconclusive, TDP1 cell CPT inconclusive (no result: ATXN2 expr inh, S2 tox)
O=C(Nc1cccc(Cn2cccn2)c1)c1cc2c(s1)CCCC2	DT40 TDP1 no CPT 11µM, S2 tox inconclusive, TDP1 cell CPT inconclusive
CCN1C(=O)[C@H]2[C@@H](c3ccc(-c4ccc(Cl)c(Cl)c4)cc3)N[C@@](CC(C)C)(C(=O)OC)[C@H]2C1=O	DT40 TDP1 no CPT inconclusive, TDP1 cell CPT 4.1µM
O=C(CCN1C(=O)/C(=C/c2ccccc2Cl)SC1=S)NNC(=O)c1ccccc1O	DT40 TDP1 no CPT inconclusive, TDP1 cell CPT inconclusive
CCN(CC)c1ccc(C(=O)N2CCc3c([nH]c4ccccc34)C2c2ccc(F)cc2)cc1 (configuration not stated)	DT40 TDP1 no CPT inconclusive, TDP1 cell CPT 2.9µM (no result: ATXN2 expr inh, S2 tox)
CCN1C(=NCCCCO)N[C@@H](c2cccc(C(F)(F)F)c2)C(C(=O)OC)=C1C	TDP1 cell CPT inconclusive
CCOC(=O)c1cnc2ccc(C(=O)OC)cc2c1Nc1ccc(C(=O)O)cc1	none
COc1cccc(C(=O)COC(=O)c2cc(-c3cccs3)nc3ccccc23)c1	DT40 TDP1 no CPT 16µM, TDP1 cell CPT inconclusive
CC1(C)Cc2nc3sc4c(=O)n(CC(=O)NCc5ccccc5)cnc4c3cc2CO1	DT40 TDP1 no CPT 3.66µM, S2 tox inconclusive, TDP1 cell CPT 4.61µM
Cc1ccc(C(=O)Nc2ccc3nc(SCC(=O)N4CCCc5ccccc54)sc3c2)cc1	DT40 TDP1 no CPT 7.3µM, TDP1 cell CPT 12µM (no result: ATXN2 expr inh, S2 tox)
CN(C)n1cccc1/C=C(\C#N)S(=O)(=O)c1cccc(Cl)c1	none
CCn1c(NCCO)nc2c(c1=O)C(C)(CC)Cc1ccccc1-2 (configuration not stated)	DT40 TDP1 no CPT 16.4µM, TDP1 cell CPT inconclusive
Cc1cccc(OC(C)C(=O)Nc2ncn[nH]2)c1 (configuration not stated)	none
COc1ccc(NC(=O)/C(C#N)=C\c2ccc(-c3cccc(C(=O)O)c3C)o2)cc1	DT40 TDP1 no CPT 4.6µM, S2 tox inconclusive, TDP1 cell CPT inconclusive
Cc1ccccc1CSc1nnc2ccc(-c3ccncc3)nn12	none
CCC(=O)c1ccc(OCc2ccc(C(=O)c3ccccc3)cc2)cc1	DT40 TDP1 no CPT 8.2µM, TDP1 cell CPT 6.51µM (no result: ATXN2 expr inh)
Cc1ccc(S(=O)(=O)NCC(=O)N(CC(=O)NCc2ccco2)Cc2ccccc2)cc1	HepG2 tox 16µM
Cn1c(=O)c2c(ncn2CC(=O)OCC(=O)Nc2sccc2C(N)=O)n(C)c1=O	TGFb inhibitor inconclusive
CCOC(=O)c1cccc(NC(=O)c2cn(-c3cccc(OC)c3)c(=O)c3ccccc23)c1	none (no result: ATXN2 expr inh, S2 tox)
CCCOc1ccccc1C1NC(=O)NC(C)=C1C(=O)OCCOCC (configuration not stated)	none
O=C(COc1ccccc1)Nc1cccc(-c2nc3cc4ccccc4cc3[nH]2)c1	DT40 TDP1 no CPT 21µM, TGFb inhibitor inconclusive, HepG2 tox 10µM, S2 tox inconclusive, TDP1 cell CPT 15µM
O=C(Nc1nc(-c2ccc3c(c2)OCO3)cs1)C1CC1	DT40 TDP1 no CPT 2.31µM, TDP1 cell CPT 2.31µM
CCOC(=O)c1c(-c2ccccc2)nnn1-c1nc(OCC)nc(N2CCCCC2)n1	ATXN2 expr inh inconclusive, DT40 TDP1 no CPT inconclusive, TDP1 cell CPT 18µM (no result: S2 tox)
NC(=S)N/N=C1/CCSc2ccc3ccccc3c21	DT40 TDP1 no CPT 2.59µM, TGFb inhibitor inconclusive, TDP1 cell CPT 3.66µM
CCc1nc2ccc(C(=O)Nc3cccc(NS(C)(=O)=O)c3)cn2c1N(C)C(=O)c1cccc(OC)c1	none

Source: PubChem BioAssay (National Center for Advancing Translational Sciences (NCATS))
